CYP2C9 inh: blockers of cytochrome P450 2C9 activity – biochemical, luminescence, ADME assay, primary screen; P11712; CYP2C9 Supersomes, luciferin-H conversion; inhibition, % at 5 µM; hit rate 20% among 96,000;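 active means blocking of liver enzyme CYP2C9 beyond about 50% at 5 µM, limit read from the data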
CYP2C19 inh: blockers of cytochrome P450 2C19 activity – biochemical, luminescence, ADME assay, primary screen; P33261; CYP2C19 Supersomes, luciferin-H EGE luminescence, 30 min; inhibition, % at 5 µM; hit rate 21% among 96,000;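 active means CYP2C19 inhibition above a set limit at 5 µM in the primary screen, cut at about 50% in these data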;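 further: plate controls were negative control wells for no effect and 2.5 mM tranylcypromine positive control for full effect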
Target sequence (P33261 whole entry, looked up): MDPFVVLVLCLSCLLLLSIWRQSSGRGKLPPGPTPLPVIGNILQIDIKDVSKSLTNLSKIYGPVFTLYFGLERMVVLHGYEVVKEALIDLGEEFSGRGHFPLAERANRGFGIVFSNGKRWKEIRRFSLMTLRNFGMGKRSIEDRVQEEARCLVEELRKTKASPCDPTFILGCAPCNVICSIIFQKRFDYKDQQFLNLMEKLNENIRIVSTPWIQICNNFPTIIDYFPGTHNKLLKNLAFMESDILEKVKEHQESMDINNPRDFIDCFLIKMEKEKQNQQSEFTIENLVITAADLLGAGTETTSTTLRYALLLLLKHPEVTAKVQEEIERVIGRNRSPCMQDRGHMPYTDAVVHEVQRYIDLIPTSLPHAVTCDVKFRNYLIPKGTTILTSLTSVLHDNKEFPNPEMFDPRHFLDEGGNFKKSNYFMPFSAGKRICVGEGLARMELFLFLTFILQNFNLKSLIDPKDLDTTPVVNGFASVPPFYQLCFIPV
PostGolgi yeast: phenotypic screen on post-Golgi transport, primary screen; post-Golgi transport phenotypic cell assay; inhibition, % at 10 µM; hit rate 0.9% among 98,000; AID 739, 2007;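 further: yeast cells grown in 1536-well plates; yeast grown about 18 h at 30C before absorbance read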
CYP2C9 act: human CYP2C9 activators, primary screen, biochemical, luminescence; hit rate 1.4% among 96,000; activation factor at 5 µM; recombinant CYP2C9, luciferin-H conversion; active compounds read high; factor 1 = untreated enzyme, 0 = blocked; AID 1024, 2008; Cytochrome P450 2C9 (Homo sapiens), P11712;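 active means activation factor of 2 or more for CYP2C9 at a 5 µM dose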;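 further: 0 = sulfaphenazole-blocked wells and 1 = vehicle-only wells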
PostGolgi ctrl: growth inhibition of yeast control strain, primary screen, counter-screen for post-Golgi transport modulator project | efflux-deficient yeast background strain, growth absorbance A615, 16 h | hit rate 5% among 98,000 | inhibition, % at 10 µM
CYP2C19 act: human CYP2C19 activators, primary screen, biochemical, luminescence | AID 1025, 2008 | recombinant CYP2C19, luciferin-H EGE luminescence; active compounds read high; 0 = fully inhibited enzyme, 1 = untreated enzyme | activation factor at 5 µM | 96,000 tested, under 10 active | Cytochrome P450 2C19 (Homo sapiens), P33261;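 active means activation factor of at least 2 at 5 µM in the primary screen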;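 further: 0 = wells with 2.5 mM tranylcypromine and 1 = vehicle-only wells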
* marks the source's active call; other numbers are inactive results. The list is not random: actives were taken first. Their share in the collection is about 32%. Unless noted, no stated cut-off is given here; in the data, active means inhibition above about 30%; inactive means the rest.

Results for O=C(Nc1cc(C(F)(F)F)ccc1N1CCOCC1)c1ccco1 ?
CYP2C9 inh: -14; CYP2C19 inh: -11; PostGolgi yeast: 2; CYP2C9 act: 1.1; PostGolgi ctrl: 4; CYP2C19 act: 1.1

What do the screens show for `CCOC(=O)Cn1c(=O)oc2cc(S(=O)(=O)NCCCc3ccccc3)ccc21`?
CYP2C9 inh: 68*; CYP2C19 inh: 34; PostGolgi yeast: -12; CYP2C9 act: 0.3; PostGolgi ctrl: -4; CYP2C19 act: 0.7

What do the screens show for `COCCNC(=O)c1cc2oc3ccccc3c2n1C`?
CYP2C9 inh: 79*; CYP2C19 inh: 90*; PostGolgi yeast: -3; CYP2C9 act: 0.2; PostGolgi ctrl: 1; CYP2C19 act: 0.1

Results for C=CCN1C(c2ccccc2)=CS/C1=C(\C#N)c1nnc2n1CCCCC2 ?
CYP2C9 inh: 27; CYP2C19 inh: 83*; PostGolgi yeast: 3; CYP2C9 act: 0.7; PostGolgi ctrl: 15; CYP2C19 act: 0.2

What do the screens show for `COCCNC(=O)CSc1nc(-c2ccccc2)c(-c2ccccc2)o1`?
CYP2C9 inh: 71*; CYP2C19 inh: 82*; PostGolgi yeast: -9; CYP2C9 act: 0.3; PostGolgi ctrl: 19; CYP2C19 act: 0.2

Results for CCC(C)(C)n1nnnc1C(c1cc2cc3c(cc2[nH]c1=O)OCO3)N1CCN(C)CC1 (configuration not stated) ?
CYP2C9 inh: 12; CYP2C19 inh: 0; PostGolgi yeast: 30*; CYP2C9 act: 0.9; PostGolgi ctrl: 0; CYP2C19 act: 1

What do the screens show for `CC(C)Cc1nc(N2CCN(C(=O)c3ccco3)CC2)c(C#N)c2c1CCC2`?
CYP2C9 inh: 98*; CYP2C19 inh: 99*; PostGolgi yeast: 1; CYP2C9 act: 0; PostGolgi ctrl: 14; CYP2C19 act: 0

Results for Cn1c(SCc2nc3ccccc3s2)nnc1-c1cccs1 ?
CYP2C9 inh: 35; CYP2C19 inh: 92*; PostGolgi yeast: 6; CYP2C9 act: 0.7; PostGolgi ctrl: 8; CYP2C19 act: 0.1

Results for CC1CCc2cc(F)ccc2N1C(=O)CSc1nnc2c3ccccc3n(C)c2n1 (configuration not stated) ?
CYP2C9 inh: 55*; CYP2C19 inh: 47; PostGolgi yeast: 0; CYP2C9 act: 0.4; PostGolgi ctrl: 12; CYP2C19 act: 0.5

Results for COc1ccc(OCCOCCN2CCc3ccccc3C2)cc1 ?
CYP2C9 inh: 7; CYP2C19 inh: 59*; PostGolgi yeast: -7; CYP2C9 act: 0.9; PostGolgi ctrl: -8; CYP2C19 act: 0.4

How did COc1cccc(OCCSc2nnc3sc4ccccc4n23)c1 do in these assays?
CYP2C9 inh: -85; CYP2C19 inh: 50*; PostGolgi yeast: 4; CYP2C9 act: 1.9; PostGolgi ctrl: 14; CYP2C19 act: 0.5

How did O=C(NCc1ccco1)c1cccc2ccccc12 do in these assays?
CYP2C9 inh: -203; CYP2C19 inh: 24; PostGolgi yeast: -9; CYP2C9 act: 3*; PostGolgi ctrl: 25; CYP2C19 act: 0.8

What do the screens show for `Cc1ccc(NS(=O)(=O)c2ccc(C)c(C(=O)N3CCN(C)CC3)c2)cc1`?
CYP2C9 inh: 1; CYP2C19 inh: 14; PostGolgi yeast: 2; CYP2C9 act: 1; PostGolgi ctrl: -4; CYP2C19 act: 0.9

What do the screens show for `CCOC(=O)c1cnc(-n2nc(C)cc2C)nc1NCc1ccc2c(c1)OCO2`?
CYP2C9 inh: 62*; CYP2C19 inh: 33; PostGolgi yeast: 22; CYP2C9 act: 0.4; PostGolgi ctrl: 12; CYP2C19 act: 0.7

How did Cc1ccc(C(=O)CSc2nc3cccnc3n2C)cc1 do in these assays?
CYP2C9 inh: -56; CYP2C19 inh: 32; PostGolgi yeast: 11; CYP2C9 act: 1.6; PostGolgi ctrl: 7; CYP2C19 act: 0.7

What do the screens show for `COc1cccc(NS(=O)(=O)c2ccc3c(c2)n(C)c(=O)c(=O)n3C)c1`?
CYP2C9 inh: 50; CYP2C19 inh: 35; PostGolgi yeast: -5; CYP2C9 act: 0.5; PostGolgi ctrl: 5; CYP2C19 act: 0.6

How did CCCCC(=O)NC(N1CCCCC1)C(Cl)(Cl)Cl (configuration not stated) do in these assays?
CYP2C9 inh: 18; CYP2C19 inh: 59*; PostGolgi yeast: -7; CYP2C9 act: 0.8; PostGolgi ctrl: 4; CYP2C19 act: 0.4

How did Cc1ccc(-c2cc(-c3nnc(SCC(=O)NCC(C)C)n3N)c3ccccc3n2)cc1 do in these assays?
CYP2C9 inh: 78*; CYP2C19 inh: 39; PostGolgi yeast: -8; CYP2C9 act: 0.2; PostGolgi ctrl: 11; CYP2C19 act: 0.6

How did N#CC1=C(N)N(c2ccccc2)C(c2ccccc2)C1(C#N)C#N (configuration not stated) do in these assays?
CYP2C9 inh: 55*; CYP2C19 inh: 29; PostGolgi yeast: 9; CYP2C9 act: 0.4; PostGolgi ctrl: 20; CYP2C19 act: 0.7

What do the screens show for `COC(=O)c1cc2n(n1)CCN(Cc1ccccc1F)C2=O`?
CYP2C9 inh: -1; CYP2C19 inh: 17; PostGolgi yeast: 18; CYP2C9 act: 1; PostGolgi ctrl: -1; CYP2C19 act: 0.8

How did Cc1ccc(NS(=O)(=O)c2ccc(NC(=O)CSc3ccc(Cl)cc3)cc2)c(C)c1 do in these assays?
CYP2C9 inh: 0; CYP2C19 inh: -7; PostGolgi yeast: -2; CYP2C9 act: 1; PostGolgi ctrl: 6; CYP2C19 act: 1.1

How did COc1ccc(CN2CCN(C(=O)CC(C)C)CC2)cc1OC do in these assays?
CYP2C9 inh: -37; CYP2C19 inh: -2; PostGolgi yeast: 6; CYP2C9 act: 1.4; PostGolgi ctrl: -16; CYP2C19 act: 1

What do the screens show for `CCn1c(COc2ccccc2)nnc1SCc1ccc(C#N)cc1`?
CYP2C9 inh: 17; CYP2C19 inh: 22; PostGolgi yeast: 1; CYP2C9 act: 0.8; PostGolgi ctrl: 7; CYP2C19 act: 0.8

Results for CCOC(=O)c1c(-c2ccc(C)o2)csc1NC(=O)CSc1nnc(C)s1 ?
CYP2C9 inh: 96*; CYP2C19 inh: 88*; PostGolgi yeast: -6; CYP2C9 act: 0; PostGolgi ctrl: 23; CYP2C19 act: 0.1

How did O=C(NC1CCCCCC1)C1C2C=CC3(CN(Cc4cccnc4)C(=O)C13)O2 (configuration not stated) do in these assays?
CYP2C9 inh: 6; CYP2C19 inh: 3; PostGolgi yeast: -3; CYP2C9 act: 0.9; PostGolgi ctrl: 12; CYP2C19 act: 1

What do the screens show for `CN(Cc1ccccc1)S(=O)(=O)c1ccc2c(c1)n(C)c(=O)n2C`?
CYP2C9 inh: 4; CYP2C19 inh: 65*; PostGolgi yeast: 1; CYP2C9 act: 1; PostGolgi ctrl: 13; CYP2C19 act: 0.3

Results for CN(C(=O)c1cccc(C#N)c1)c1nnc(-c2ccncc2)s1 ?
CYP2C9 inh: 70*; CYP2C19 inh: 93*; PostGolgi yeast: 2; CYP2C9 act: 0.3; PostGolgi ctrl: -4; CYP2C19 act: 0.1

What do the screens show for `Cc1ccc2cccc(OCC(=O)NCc3ccco3)c2n1`?
CYP2C9 inh: -22; CYP2C19 inh: 48; PostGolgi yeast: -6; CYP2C9 act: 1.2; PostGolgi ctrl: 1; CYP2C19 act: 0.5
